PubChem BioAssay AID485313 (National Center for Advancing Translational Sciences (NCATS), 2010)
The whole screen tested about 320,000 compounds, of which about 7,600 (2.4%) were called active. Inconclusive results (about 3%) are left out. The sample as a whole holds a higher share of actives than the screen did. A number with no mark means an inactive call. Calls come from the whole dose curve; as a rule, active = well fitted activation curve with a large enough effect; inconclusive = small, poorly fitted or top-dose-only effect; inactive = no such curve, though single readings can be large or run the other way.

assay: qHTS Assay for NPC1 Promoter Activators; settings: Huh7 NPC1 promoter luciferase reporter, 24 h; series mostly up to 9.22 µM; activation: at the top concentration; note: nearly all actives have a fitted effect of over 60% in size;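 for activation: reporter is driven by a mutant NPC1 promoter; % of control where 0% means no effect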
Outline: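 Luciferase expression driven by the NPC1 promoter was measured in stably transfected Huh7 cells after a 24 h compound incubation, using a luciferase reagent and a luminescence read.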
Potency is the fitted concentration of half-maximal effect.

| Structure (SMILES) | activation | Potency |
| --- | --- | --- |
| Cc1ccc(C)c(NC(=O)C(c2ccccc2)N2CCN(CC(=O)NC3CC3)CC2)c1 (stereo unspecified) | -2.67% |  |
| O=S(=O)(c1ccc(SCc2ccccc2)nc1)N1CCCCCC1 | 1.18% |  |
| O=C(Cn1c2[n+](c3ccc(C(F)(F)F)cc31)CCCCC2)Nc1c(F)cccc1F | -5.85% |  |
| CC(=O)c1c(C)[nH]c(C(=O)COc2ccc3c(C)cc(=O)oc3c2)c1C | -17.6% |  |
| CCCCNC(=O)Cn1nc(C)c(S(=O)(=O)N2CCOCC2)c1C | -10.9% |  |
| COc1ccc(C(=O)N2CCN(c3ccc(C(C)=O)cc3F)CC2)cc1S(=O)(=O)NC1CC1 | 11.8% |  |
| Cc1ccc2[nH]cc(CCCN3C(=O)c4ccccc4C3=O)c2c1 | -1.48% |  |
| O=C(Nc1cccc(NC(=O)c2ccco2)c1)c1cnccn1 | 2.89% |  |
| Cc1cccc(S(=O)(=O)CC(=O)Nc2nc(-c3ccccc3)cs2)c1 | -0.92% |  |
| CSc1ccc(Cl)c(C(=O)OCC(=O)N2CCNC2=O)c1 | -0.987% |  |
| O=C(C[n+]1cc(Br)cc2ccccc21)c1ccc(F)cc1 | -1.7% |  |
| NC(=O)C1CCN(C(=O)c2ccc(F)c(S(=O)(=O)N3CCOCC3)c2)CC1 | -5.94% |  |
| O=C(CCC(=O)c1ccccc1)NCc1cccc(C(F)(F)F)c1 | -2.76% |  |
| Cc1cccc(C)c1OCCN1CCOCC1 | -0.225% |  |
| O=C(NCC1CCC(C(=O)O)CC1)OCc1ccccc1 (stereo unspecified) | 2.31% |  |
| O=C(NCc1cccs1)c1ccc2c(c1)ncn2C1CCCC1 |  | 3550 nM (active) |
| CC(C)Cc1cc(C(=O)NCCc2ccccc2)no1 |  | 2820 nM (active) |
| CC1(C)C(c2cccs2)=[N+]([O-])C2(CCCCC2=O)N1O (stereo unspecified) | -4.25% |  |
| Cc1ccc(-c2csc(-c3c[nH]c4ccccc34)n2)cc1 |  | 1000 nM (active) |
| c1ccc2cc(CCCc3cc4ccccc4cn3)ncc2c1 | -0.127% |  |
| CC(C)c1ccc(NC(=O)Cn2ncc3ccccc32)cc1 |  | 891 nM (active) |
| COc1ccc(Cl)cc1NC(=O)COc1ccc2c(c1)OCO2 | -1.02% |  |
| COc1ccc(C2/C(=C(/O)c3ccccc3)C(=O)C(=O)N2C)c(OC)c1 (stereo unspecified) | -0.891% |  |
| O=C(Nc1cccc2cccnc12)c1cccc(Cl)c1 | 18.6% |  |
| CCN(CC)S(=O)(=O)c1ccc(-c2cn3ccc(C)cc3n2)cc1 |  | 1260 nM (active) |
| Cn1c(NC(=O)c2ccc3c(c2)OCO3)cc(=O)n(C)c1=O | -3.07% |  |
